In PubChem BioAssay (Tox21):
Results filed as inconclusive are left out. The source made the active and inactive calls. Calls come from the whole dose curve.

Legend:
[1] = biological target: Acetylcholinesterase (Homo sapiens) (UniProt P22303); assay: Acetylcholinesterase (AChE) small molecule antagonists: colormetric cell-based qHTS assay (AID 1347395); note: nearly all actives have a fitted effect of over 30% in size
Procedure, shortened: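 Colorimetric read-out: DTNB detects thiocholine released when cellular AChE in SH-SY5Y cells hydrolyses acetylthiocholine. Cells attached overnight, received compound for 30 min at 37 C, then substrate mix for 90 min at 37 C.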

[2] = biological target: Acetylcholinesterase (Homo sapiens) (UniProt P22303); assay: Acetylcholinesterase (AChE) small molecule antagonists: enzyme-based qHTS assay (AID 1347397); conditions: Potency: AChE enzyme activity inhibition; outcome: AChE enzyme activity inhibition; note: nearly all actives have a fitted effect of over 55% in size
Procedure, shortened: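 Compound or DMSO vehicle was pin-transferred onto recombinant human AChE (50 mU/mL as dispensed) and left 30 min at room temperature. Acetylthiocholine with DTNB then started the reaction, read colorimetrically 10 min later.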

[3] = biological target: Acetylcholinesterase (Homo sapiens) (UniProt P22303); assay: Acetylcholinesterase (AChE) small molecule antagonists: fluorescence cell-based qHTS assay (AID 1347398); conditions: Potency: AChE activity; outcome: AChE activity; note: nearly all actives have a fitted effect of over 50% in size
Procedure, shortened: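 Using neuroblastoma SH-SY5Y cells as the enzyme source, test chemicals are preincubated 30 min at 37 C; AChE-driven acetylthiocholine cleavage is then quantified by thiocholine-dependent Thiolite Green fluorescence after 40 min at room temperature.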

[4] = biological target: Acetylcholinesterase (Homo sapiens) (UniProt P22303); assay: Acetylcholinesterase (AChE) small molecule antagonists: enzyme-based qHTS assay with human liver microsomes (AID 1347399); conditions: Potency: qHTS inhibition; outcome: qHTS inhibition; note: nearly all actives have a fitted effect of over 60% in size
Procedure, shortened: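 Recombinant human AChE (50 mU/mL in the enzyme mix) and human liver microsomes (0.25 mg/mL final) were preincubated with compound and NADPH (0.25 mg/mL final) for 30 min at 37 C. Acetylthiocholine/DTNB was then added; thiocholine was read colorimetrically after 10 min at room temperature.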
% is set by controls: 0 for no effect and ±100 for the full control effect.

Chain of Acetylcholinesterase (Homo sapiens) (P22303 whole entry, looked up): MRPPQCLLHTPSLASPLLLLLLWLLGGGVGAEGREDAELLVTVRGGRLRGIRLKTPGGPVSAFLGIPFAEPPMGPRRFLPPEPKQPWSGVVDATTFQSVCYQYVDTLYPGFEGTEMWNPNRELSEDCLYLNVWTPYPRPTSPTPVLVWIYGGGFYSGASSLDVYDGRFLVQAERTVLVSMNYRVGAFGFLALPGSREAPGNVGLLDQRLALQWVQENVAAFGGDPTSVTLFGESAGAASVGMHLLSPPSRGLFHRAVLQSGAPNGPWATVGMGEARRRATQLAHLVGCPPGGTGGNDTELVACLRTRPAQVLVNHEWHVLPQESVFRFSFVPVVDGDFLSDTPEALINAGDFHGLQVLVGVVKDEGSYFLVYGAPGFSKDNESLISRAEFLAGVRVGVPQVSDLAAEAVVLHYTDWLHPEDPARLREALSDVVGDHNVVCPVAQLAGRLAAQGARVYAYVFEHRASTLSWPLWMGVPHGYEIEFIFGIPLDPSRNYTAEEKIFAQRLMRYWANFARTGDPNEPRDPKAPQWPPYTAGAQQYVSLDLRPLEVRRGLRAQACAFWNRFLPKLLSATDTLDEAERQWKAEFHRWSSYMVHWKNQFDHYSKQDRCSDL

O=C(O)c1ccccc1-c1ccc(C(F)(F)F)cc1
inactive: Potency [1] | Potency [2] | Potency [3] | Potency [4]

CC(C)(C)NCCNC(C)(C)C
inactive: Potency [1] | Potency [2] | Potency [3] | Potency [4]

CC(C)(C)C(=O)/C=C/c1ccc(Cl)cc1
inactive: Potency [1] | Potency [2] | Potency [3] | Potency [4]

Oc1cccc2c(O)cccc12
inactive: Potency [1] | Potency [2] | Potency [3] | Potency [4]

CO[Si](C)(OC)c1ccccc1
inactive: Potency [1] | Potency [2] | Potency [3] | Potency [4]

C[C@@H]1CC[C@H]2C(C)(C)[C@H]3C[C@@]12CC[C@@]3(C)O
inactive: Potency [1] | Potency [2] | Potency [3] | Potency [4]

Nc1nc(CC(=O)O)cs1
inactive: Potency [1] | Potency [2] | Potency [3] | Potency [4]

CN(Cc1ccc(C(C)(C)C)cc1)Cc1cccc2ccccc12
inactive: Potency [1] | Potency [2] | Potency [3] | Potency [4]

Clc1cc(Cl)cc(Cl)c1
inactive: Potency [1] | Potency [2] | Potency [3] | Potency [4]

C=C(C)C(=O)OCCCC
inactive: Potency [1] | Potency [2] | Potency [3] | Potency [4]

C=C(C)[C@@H]1CC[C@@H](C)C[C@@H]1O
inactive: Potency [1] | Potency [2] | Potency [3] | Potency [4]

O=c1[nH]ncc2ccccc12
inactive: Potency [1] | Potency [2] | Potency [3] | Potency [4]

CC[N+]1(CC)CCC(=C(c2ccccc2)c2ccccc2)C1C (stereo not given)
inactive: Potency [1] | Potency [2] | Potency [3] | Potency [4]

NC(=O)Nc1ccc(Cl)c(Cl)c1
inactive: Potency [1] | Potency [2] | Potency [3] | Potency [4]

N#Cc1cscn1
inactive: Potency [1] | Potency [2] | Potency [3] | Potency [4]

C[C@]12CC[C@H]3C(=CCc4cc(O)ccc43)[C@@H]1CCC2=O
inactive: Potency [1] | Potency [2] | Potency [3] | Potency [4]

CC(C)c1ccc2c(c1)CC[C@H]1[C@](C)(CN)CCC[C@]21C
inactive: Potency [1] | Potency [2] | Potency [3] | Potency [4]

CC(C)=CCC/C(C)=C/CC/C(C)=C/CCC(=O)OC/C=C(\C)CCC=C(C)C
inactive: Potency [1] | Potency [2] | Potency [3] | Potency [4]

Cc1cnc(C)c(C)n1
inactive: Potency [1] | Potency [2] | Potency [3] | Potency [4]

OCCCCCCO
inactive: Potency [1] | Potency [2] | Potency [3] | Potency [4]

CC(C)(C)c1cc(CCC(=O)NCCCCCCNC(=O)CCc2cc(C(C)(C)C)c(O)c(C(C)(C)C)c2)cc(C(C)(C)C)c1O
inactive: Potency [1] | Potency [2] | Potency [3] | Potency [4]

O=C(CC(=O)C(F)(F)F)c1ccccc1
inactive: Potency [1] | Potency [2] | Potency [3] | Potency [4]

NC(=O)c1cc[n+](CC2=C(C(=O)[O-])N3C(=O)[C@@H](NC(=O)Cc4cccs4)[C@H]3SC2)cc1
inactive: Potency [1] | Potency [2] | Potency [3] | Potency [4]

O=C1CCCc2c1cc1ccc3cccc4ccc2c1c34
inactive: Potency [1] | Potency [2] | Potency [3] | Potency [4]

O=C(Nc1ccc([N+](=O)[O-])cc1)Nc1ccc([N+](=O)[O-])cc1
inactive: Potency [1] | Potency [2] | Potency [3] | Potency [4]

CCCC(=O)O[C@]1(C(=O)CCl)[C@@H](C)C[C@H]2[C@@H]3CCC4=CC(=O)C=C[C@]4(C)[C@@]3(F)C(=O)C[C@@]21C
inactive: Potency [1] | Potency [2] | Potency [3] | Potency [4]

CC(O)C1CCCCC1 (stereo not given)
inactive: Potency [1] | Potency [2] | Potency [3] | Potency [4]

O=c1[nH]c(=O)n([C@H]2C[C@H](O)[C@@H](CO)O2)cc1I
inactive: Potency [1] | Potency [2] | Potency [3] | Potency [4]

NC(=O)CCCCC(N)=O
inactive: Potency [1] | Potency [2] | Potency [3] | Potency [4]

NC1CCN(c2nc3c(cc2F)c(=O)c(C(=O)O)cn3-c2ccc(F)cc2F)C1 (stereo not given)
inactive: Potency [1] | Potency [2] | Potency [3] | Potency [4]

C1CCCCCCCCCCC1
inactive: activity, negative = inhibition [1] -0.403% [at 23.6 µM] | activity change, negative = inhibition [2] 0.515% [at 23.6 µM] | activity change, negative = inhibition [3] 7.82% [at 23.8 µM] | activity change, negative = inhibition [4] -0.0559% [at 23.6 µM]

CC(C)=CCC/C(C)=C/C#N
inactive: Potency [1] | Potency [2] | Potency [3] | Potency [4]

CN(C)C(=O)Nc1ccc(Oc2ccc(Cl)cc2)cc1
inactive: Potency [1] | Potency [2] | Potency [3] | Potency [4]

CC(=O)Nc1ncc([N+](=O)[O-])s1
inactive: Potency [1] | Potency [2] | Potency [3] | Potency [4]

NS(=O)(=O)c1ccccc1Cl
inactive: Potency [1] | Potency [2] | Potency [3] | Potency [4]

CCOc1ccc(NC(=O)OC(C)C)cc1OCC
inactive: Potency [1] | Potency [2] | Potency [3] | Potency [4]

OCC(O)c1ccccc1 (stereo not given)
inactive: Potency [1] | Potency [2] | Potency [3] | Potency [4]

Nc1nc(Cl)nc2c1ncn2[C@@H]1O[C@H](CO)[C@@H](O)[C@@H]1F
inactive: Potency [1] | Potency [2] | Potency [3] | Potency [4]

c1ccc(CN(CC2=NCCN2)c2ccccc2)cc1
inactive: Potency [1] | Potency [2] | Potency [3] | Potency [4]

CCOC(=O)Nc1ccc2c(c1)N(C(=O)CCN1CCOCC1)c1ccccc1S2
inactive: Potency [1] | Potency [2] | Potency [3] | Potency [4]

O=C(Nc1ccc([N+](=O)[O-])cc1)Nc1ccc([N+](=O)[O-])cc1 (tested in a mixture with another compound)
inactive: Potency [1] | Potency [2] | Potency [3] | Potency [4]

NC(=O)c1ccccc1C(N)=O
inactive: Potency [1] | Potency [2] | Potency [3] | Potency [4]

O=C(O)Cc1sc(-c2ccccc2)nc1-c1ccc(Cl)cc1
inactive: Potency [1] | Potency [2] | Potency [3] | Potency [4]

CCCCOCCOC(=O)CCCCCCCCC(=O)OCCOCCCC
inactive: Potency [1] | Potency [2] | Potency [3] | Potency [4]

CC(=O)CC(=O)OC(C)(C)C
inactive: Potency [1] | Potency [2] | Potency [3] | Potency [4]

CO[Si](CCCNc1ccccc1)(OC)OC
inactive: Potency [1] | Potency [2] | Potency [3] | Potency [4]

CCOC(OCC)C(=O)c1ccccc1
inactive: Potency [1] | Potency [2] | Potency [3] | Potency [4]

CCCCC(CC)CNCC(CC)CCCC (stereo not given)
inactive: Potency [1] | Potency [2] | Potency [3] | Potency [4]

CC(CO)CO
inactive: Potency [1] | Potency [2] | Potency [3] | Potency [4]

C#CCOC(=O)[C@@H](C)Oc1ccc(Oc2ncc(Cl)cc2F)cc1
inactive: Potency [1] | Potency [2] | Potency [3] | Potency [4]

O=C(Nc1ccccc1)c1ccccc1O
inactive: Potency [1] | Potency [2] | Potency [3] | Potency [4]

CCCC1CCOC(C)S1 (stereo not given)
inactive: Potency [1] | Potency [2] | Potency [3] | Potency [4]

NCC1CCCC(CN)C1 (stereo not given)
inactive: Potency [1] | Potency [2] | Potency [3] | Potency [4]

N#Cc1c(F)cccc1F
inactive: Potency [1] | Potency [2] | Potency [3] | Potency [4]

CC(=O)OC(OC(C)=O)c1ccc([N+](=O)[O-])o1
inactive: Potency [1] | Potency [2] | Potency [3] | Potency [4]

CC(C)OC(=O)c1cc2c(OCC(O)CNC(C)(C)C)cccc2[nH]1 (stereo not given)
inactive: Potency [1] | Potency [2] | Potency [3] | Potency [4]

c1ccc(CCCc2ccccn2)cc1
inactive: Potency [1] | Potency [2] | Potency [3] | Potency [4]

CCCCNC1CC(C)(C)NC(C)(C)C1
inactive: Potency [1] | Potency [2] | Potency [3] | Potency [4]

CC(C)(O)C(=O)O
inactive: Potency [1] | Potency [2] | Potency [3] | Potency [4]

CC(=O)N(c1onc(C)c1C)S(=O)(=O)c1ccc(N)cc1
inactive: Potency [1] | Potency [2] | Potency [3] | Potency [4]

CCC(C)SSC(C)CC (stereo not given)
inactive: Potency [1] | Potency [2] | Potency [3] | Potency [4]

COC(=O)/C=C\C(=O)O
inactive: Potency [1] | Potency [2] | Potency [3] | Potency [4]

C[C@@]12CCC[C@H]1[C@@H]1CC[C@H]3C[C@@H](O)CC[C@]3(C)[C@H]1CC2
inactive: Potency [1] | Potency [2] | Potency [3] | Potency [4]

OC(CN1CCC(Cc2ccc(F)cc2)CC1)c1ccc(Cl)cc1 (stereo not given)
inactive: Potency [1] | Potency [2] | Potency [3] | Potency [4]

COc1cnc(NS(=O)(=O)c2ccc(N)cc2)nc1
inactive: Potency [1] | Potency [2] | Potency [3] | Potency [4]

COc1ccccc1N1CCN(CC(O)COc2cc(OC)c(OC)c(OC)c2)CC1 (stereo not given)
inactive: Potency [1] | Potency [2] | Potency [3] | Potency [4]

COc1cc2nc(Cl)nc(N)c2cc1OC
inactive: Potency [1] | Potency [2] | Potency [3] | Potency [4]

O=[N+]([O-])c1ccc(F)c(Cl)c1
inactive: Potency [1] | Potency [2] | Potency [3] | Potency [4]

CCSCC
inactive: Potency [1] | Potency [2] | Potency [3] | Potency [4]

O=C1Cc2ccccc2N1c1c(Cl)cccc1Cl
inactive: Potency [1] | Potency [2] | Potency [3] | Potency [4]

COC(=O)c1cccc(Cl)c1
inactive: Potency [1] | Potency [2] | Potency [3] | Potency [4]

O=c1cccccc1O
inactive: Potency [1] | Potency [2] | Potency [3] | Potency [4]

Cc1cc(N)c(S(=O)(=O)O)cc1Cl
inactive: Potency [1] | Potency [2] | Potency [3] | Potency [4]

SCCCCCCCCS
inactive: Potency [1] | Potency [2] | Potency [3] | Potency [4]

Cc1ccc(NC(N)=O)cc1
inactive: Potency [1] | Potency [2] | Potency [3] | Potency [4]

CCCC(=O)OC(=O)CCC
inactive: Potency [1] | Potency [2] | Potency [3] | Potency [4]

COC(=O)/C=C/C(C)=C\C=C\C(C)=C\C=C\C=C(C)\C=C\C=C(C)\C=C\C(=O)O
inactive: Potency [1] | Potency [2] | Potency [3] | Potency [4]

CC(C)Nc1nc(N)nc(Cl)n1
inactive: Potency [1] | Potency [2] | Potency [3] | Potency [4]

N#Cc1ccc(C(c2ccc(C#N)cc2)n2cncn2)cc1
inactive: Potency [1] | Potency [2] | Potency [3] | Potency [4]

COc1ccc(CCC(=O)c2c(O)cc(O[C@@H]3O[C@H](CO)[C@@H](O)[C@H](O)[C@H]3O[C@@H]3O[C@@H](C)[C@H](O)[C@@H](O)[C@H]3O)cc2O)cc1O
inactive: Potency [1] | Potency [2] | Potency [3] | Potency [4]

c1ccc2cc3c4ccccc4c4ccccc4c3cc2c1
inactive: Potency [1] | Potency [2] | Potency [3] | Potency [4]

CC(C)(C)c1csc(-c2cc3cc(OCc4ccccc4CC(=O)O)ccc3o2)n1
inactive: Potency [1] | Potency [2] | Potency [3] | Potency [4]

CO[Si](C)(OC)OC
inactive: Potency [1] | Potency [2] | Potency [3] | Potency [4]

Cc1cccc([N+](=O)[O-])c1C(=O)O
inactive: Potency [1] | Potency [2] | Potency [3] | Potency [4]

C/C=C/C(=O)C1=C(C)C=CCC1(C)C
inactive: Potency [1] | Potency [2] | Potency [3] | Potency [4]
